Assay results: the supplement of paper PMC10849652
The full data set covers some 7,900 targets. This sample favours those with a hit. About 0.6% of all pairs of compound and target were hits.

Experiments:
Test in all cases: log2 fold change, soluble protein after heating vs DMSO (PISA); higher = thermal stabilisation; K562 cells, 10 uM, 30 min; active = over 0.2 and 3.5 SD of the protein, either way, in both replicates (recomputed)
[1] = compound: NC(=O)Nc1cc(-c2cccc(F)c2)sc1C(=O)N[C@H]1CCCNC1
How it was run: (§1)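 For each measurement, 10 μM compound was applied for 30 min to K562 cells at 2×10^6 cells/mL. Aliquots were heated for 3 min across 48°C-58°C, pooled, and extracted in PBS with 0.5% NP-40 at 4°C; the supernatant after 21,000xg for 90 min was soluble protein. This was quantified by TMTpro 16plex LC-MS/MS with channel sums equalised, and thermal stability was reported relative to control samples from duplicates, on a log2 fold-change scale.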

[2] = compound: NC(=O)c1cnc(N[C@@H]2CCCC[C@@H]2N)nc1Nc1cccc(-n2nccn2)c1
How it was run: as §1

[3] = compound: NC1(c2ccc(-c3nc4ccn5c(=O)[nH]nc5c4cc3-c3ccccc3)cc2)CCC1
How it was run: as §1

[4] = compound: NCC(=O)Nc1ccc(-n2nc(C(F)(F)F)cc2-c2ccc3c(ccc4ccccc43)c2)cc1
How it was run: as §1

entinostat = compound: Nc1ccccc1NC(=O)c1ccc(CNC(=O)OCc2cccnc2)cc1 [entinostat]
How it was run: as §1

vorinostat = compound: O=C(CCCCCCC(=O)Nc1ccccc1)NO [vorinostat]
How it was run: as §1

citarinostat = compound: O=C(CCCCCCNC(=O)c1cnc(N(c2ccccc2)c2ccccc2Cl)nc1)NO [citarinostat]
How it was run: as §1

silmitasertib = compound: O=C(O)c1ccc2c(c1)nc(Nc1cccc(Cl)c1)c1ccncc12 [silmitasertib]
How it was run: as §1

[5] = compound: O=C1NC(=O)C(c2cnc3ccccn23)=C1c1cn2c3c(cc(F)cc13)CN(C(=O)N1CCCCC1)CC2
How it was run: as §1

[6] = compound: c1cc(OCCN2CCCCC2)cc(-c2n[nH]c3ccc(-c4nnc[nH]4)cc23)c1
How it was run: as §1

Measured: log2 fold change

MTHFS (UniProt P49914)
Sequence of UniProt P49914 (P49914 whole entry, looked up): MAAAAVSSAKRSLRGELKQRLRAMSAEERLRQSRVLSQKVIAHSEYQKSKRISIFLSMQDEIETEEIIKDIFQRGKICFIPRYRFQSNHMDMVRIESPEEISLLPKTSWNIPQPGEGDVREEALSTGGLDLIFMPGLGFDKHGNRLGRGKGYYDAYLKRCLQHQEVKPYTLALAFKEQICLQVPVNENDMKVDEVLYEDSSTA
inactive: [1] -0.021 | [2] -0.028 | [3] -0.086 | [4] -0.135 | entinostat 0.007 | vorinostat -0.1 | citarinostat 0.025 | silmitasertib 0.021 | [5] 0.014 | [6] -0.057

MRPS5 (UniProt P82675)
inactive: [1] 0.009 | [2] 0.034 | [3] -0.057 | [4] 0.013 | entinostat 0 | vorinostat 0.125 | citarinostat 0.023 | silmitasertib -0.043 | [5] -0.039 | [6] -0.018

NUMA1 (UniProt Q14980)
inactive: [1] -0.117 | [2] -0.091 | [3] -0.139 | [4] 0.101 | entinostat 0.072 | vorinostat 0.002 | citarinostat 0.01 | silmitasertib 0.005 | [5] 0.007 | [6] -0.12

MTFR1L (UniProt Q9H019)
Sequence of UniProt Q9H019 (Q9H019 whole entry, looked up): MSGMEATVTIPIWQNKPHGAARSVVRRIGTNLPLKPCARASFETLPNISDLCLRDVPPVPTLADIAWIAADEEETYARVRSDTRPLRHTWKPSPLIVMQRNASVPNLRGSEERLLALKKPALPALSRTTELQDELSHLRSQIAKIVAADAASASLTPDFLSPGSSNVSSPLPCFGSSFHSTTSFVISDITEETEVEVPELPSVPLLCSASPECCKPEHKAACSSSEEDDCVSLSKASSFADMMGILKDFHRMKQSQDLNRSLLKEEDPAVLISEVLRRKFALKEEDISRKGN
inactive: [1] -0.069 | [2] -0.079 | [4] -0.005 | entinostat 0.069 | vorinostat 0.356 | [5] -0.014

MRPS17 (UniProt Q9Y2R5)
inactive: [1] -0.035 | [2] 0.091 | [3] -0.138 | [4] -0.018 | entinostat -0.027 | vorinostat 0.191 | citarinostat 0.05 | silmitasertib -0.051 | [5] -0.047 | [6] 0.02

MRFAP1 (UniProt Q9Y605)
Sequence of UniProt Q9Y605 (Q9Y605 whole entry, looked up): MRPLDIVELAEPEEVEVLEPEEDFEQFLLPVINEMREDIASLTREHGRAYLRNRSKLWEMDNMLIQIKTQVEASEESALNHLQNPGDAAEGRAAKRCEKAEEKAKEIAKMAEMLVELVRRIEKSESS
inactive: [1] 0.134 | [2] 0.01 | [3] 0.021 | [4] -0.082 | entinostat 0.014 | vorinostat 0.15 | citarinostat 0.133 | silmitasertib -0.019 | [6] -0.028

MPHOSPH8 isoform 2 (UniProt Q99549)
inactive: [1] 0.257 | [2] 0.004 | [3] 0.161 | [4] -0.018 | entinostat -0.191 | silmitasertib -0.083 | [5] 0.189

MTMR14 (UniProt Q8NCE2)
inactive: [1] -0.02 | [2] -0.08 | [3] -0.087 | [4] -0.075 | entinostat 0.024 | vorinostat 0.093 | citarinostat 0.08 | silmitasertib 0.071 | [5] -0.081 | [6] 0.039

NPC1L1 (UniProt Q9UHC9)
Sequence of UniProt Q9UHC9 (Q9UHC9 whole entry, looked up): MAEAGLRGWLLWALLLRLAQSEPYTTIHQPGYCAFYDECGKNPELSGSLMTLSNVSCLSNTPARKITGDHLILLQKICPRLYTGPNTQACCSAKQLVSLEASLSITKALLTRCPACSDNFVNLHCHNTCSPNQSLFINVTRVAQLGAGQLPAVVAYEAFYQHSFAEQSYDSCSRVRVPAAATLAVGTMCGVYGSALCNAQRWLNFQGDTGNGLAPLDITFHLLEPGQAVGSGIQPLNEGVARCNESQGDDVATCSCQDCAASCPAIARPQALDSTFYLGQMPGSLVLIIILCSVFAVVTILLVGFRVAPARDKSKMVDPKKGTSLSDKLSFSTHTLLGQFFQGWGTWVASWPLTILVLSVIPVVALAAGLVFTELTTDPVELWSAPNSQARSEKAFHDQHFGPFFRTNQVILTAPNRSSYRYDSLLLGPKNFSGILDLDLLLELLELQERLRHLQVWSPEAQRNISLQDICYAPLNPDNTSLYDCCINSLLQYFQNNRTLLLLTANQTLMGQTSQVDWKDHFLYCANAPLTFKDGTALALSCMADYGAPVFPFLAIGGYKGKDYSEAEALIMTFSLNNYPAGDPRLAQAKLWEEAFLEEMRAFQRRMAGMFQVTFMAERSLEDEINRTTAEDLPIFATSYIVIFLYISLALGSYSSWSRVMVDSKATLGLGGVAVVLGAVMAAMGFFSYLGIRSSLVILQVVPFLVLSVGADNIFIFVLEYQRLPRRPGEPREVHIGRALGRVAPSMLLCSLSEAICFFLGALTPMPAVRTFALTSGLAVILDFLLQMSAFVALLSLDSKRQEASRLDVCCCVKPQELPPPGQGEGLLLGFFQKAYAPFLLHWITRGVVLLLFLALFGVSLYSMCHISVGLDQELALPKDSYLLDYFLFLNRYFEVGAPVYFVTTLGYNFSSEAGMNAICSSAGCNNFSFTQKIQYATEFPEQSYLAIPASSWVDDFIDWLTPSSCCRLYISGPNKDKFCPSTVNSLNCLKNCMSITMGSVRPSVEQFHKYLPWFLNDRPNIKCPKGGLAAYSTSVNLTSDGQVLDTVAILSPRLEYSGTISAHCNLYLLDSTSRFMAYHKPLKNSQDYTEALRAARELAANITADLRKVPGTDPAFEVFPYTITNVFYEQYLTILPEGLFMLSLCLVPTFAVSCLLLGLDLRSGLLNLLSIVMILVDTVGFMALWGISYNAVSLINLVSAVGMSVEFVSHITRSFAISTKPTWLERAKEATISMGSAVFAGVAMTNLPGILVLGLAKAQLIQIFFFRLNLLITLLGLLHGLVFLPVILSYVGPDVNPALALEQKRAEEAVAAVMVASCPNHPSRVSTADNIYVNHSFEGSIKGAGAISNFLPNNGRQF
inactive: [1] 0.011 | [2] -0.038 | [3] -0.104 | [4] -0.024 | entinostat -0.011 | citarinostat 0.036 | silmitasertib -0.028 | [6] 0.054

OPA1 isoform 2 (UniProt O60313)
inactive: [1] -0.046 | [2] -0.054 | [3] -0.165 | [4] -0.072 | entinostat 0.024 | vorinostat 0.033 | citarinostat 0.05 | silmitasertib -0.027 | [5] -0.033 | [6] -0.048

MLX (UniProt Q9UH92)
inactive: [1] 0.144 | [2] -0.115 | [3] -0.177 | entinostat 0.005 | vorinostat 0.095 | citarinostat 0.139 | silmitasertib -0.091 | [5] -0.086 | [6] -0.175

MRPS21 (UniProt P82921)
inactive: [1] -0.009 | [2] 0.137 | [3] -0.003 | [4] 0.095 | entinostat -0.004 | citarinostat 0.07 | silmitasertib -0.156 | [5] 0.024 | [6] -0.05

NOLC1 isoform 2 (UniProt Q14978)
inactive: [1] 0.149 | [2] -0.031 | [3] -0.011 | [4] 0.014 | entinostat -0.043 | vorinostat 0.009 | citarinostat 0.109 | silmitasertib -0.037 | [5] -0.037 | [6] -0.183

NASP isoform 2 (UniProt P49321)
inactive: [3] 0.24 | silmitasertib -0.475

NMU (UniProt P48645)
inactive: [2] -0.023 | [4] 0.132 | vorinostat 0.041 | citarinostat 0.043 | [5] 0.144 | [6] -0.08

NRGN (UniProt Q92686)
inactive: [2] 0.144 | vorinostat -0.231 | [5] -0.215

NEU3 isoform 2 (UniProt Q9UQ49)
inactive: [1] 0.112 | entinostat -0.071

OSBPL3 (UniProt Q9H4L5)
Sequence of UniProt Q9H4L5 (Q9H4L5 whole entry, looked up): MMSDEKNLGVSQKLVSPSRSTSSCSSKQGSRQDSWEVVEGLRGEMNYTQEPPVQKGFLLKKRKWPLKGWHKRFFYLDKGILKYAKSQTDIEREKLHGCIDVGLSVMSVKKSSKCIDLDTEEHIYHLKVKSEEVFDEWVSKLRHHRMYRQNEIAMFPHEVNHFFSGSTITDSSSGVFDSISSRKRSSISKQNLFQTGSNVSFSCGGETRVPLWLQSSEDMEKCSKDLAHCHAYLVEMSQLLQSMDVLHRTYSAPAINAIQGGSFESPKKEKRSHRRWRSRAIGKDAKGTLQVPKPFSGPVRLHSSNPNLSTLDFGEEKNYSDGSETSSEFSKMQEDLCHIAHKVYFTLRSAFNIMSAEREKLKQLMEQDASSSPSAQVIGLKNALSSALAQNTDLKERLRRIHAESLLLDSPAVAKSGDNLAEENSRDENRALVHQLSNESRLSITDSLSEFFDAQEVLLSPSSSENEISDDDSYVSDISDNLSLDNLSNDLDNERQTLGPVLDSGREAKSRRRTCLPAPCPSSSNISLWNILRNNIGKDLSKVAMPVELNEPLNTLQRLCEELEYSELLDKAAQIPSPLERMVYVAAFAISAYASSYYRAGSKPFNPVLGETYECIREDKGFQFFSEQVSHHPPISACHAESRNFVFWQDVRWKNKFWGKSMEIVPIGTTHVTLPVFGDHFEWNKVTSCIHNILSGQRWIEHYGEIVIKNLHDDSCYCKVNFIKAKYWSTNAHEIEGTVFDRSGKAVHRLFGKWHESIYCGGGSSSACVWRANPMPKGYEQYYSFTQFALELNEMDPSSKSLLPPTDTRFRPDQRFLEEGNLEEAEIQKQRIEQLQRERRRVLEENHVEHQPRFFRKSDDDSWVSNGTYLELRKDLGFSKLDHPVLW
inactive: [1] -0.079 | [2] -0.43 | [4] 0.106 | entinostat 0.077 | citarinostat -0.077 | [5] 0.307 | [6] -0.072

NA (UniProt B2RBV5)
inactive: [1] 0.06 | [3] -0.055 | entinostat 0.029 | vorinostat 0.045 | citarinostat 0.12 | silmitasertib 0.056 | [5] -0.001 | [6] -0.014

MT-ND2 (UniProt P03891)
inactive: [2] 0.146 | [3] -0.128 | [4] 0.036 | vorinostat 0.036 | silmitasertib -0.01

NDUFA7 (UniProt M0R0N0)
inactive: [1] -0.307 | [4] -0.344 | entinostat -0.063

MYLK (UniProt Q15746)
inactive: [1] -0.063 | [3] -0.064 | [4] -0.21 | entinostat -0.081 | vorinostat -0.059 | citarinostat -0.089 | silmitasertib 0.175 | [6] 0.204

OAF (UniProt Q86UD1)
inactive: [1] -0.089 | [3] -0.188 | entinostat -0.029 | silmitasertib 0.019

MON1A (UniProt Q86VX9)
inactive: [1] 0.016 | [3] 0.001 | entinostat -0.005 | vorinostat 0.017 | citarinostat 0.161 | silmitasertib -0.157 | [5] -0.013 | [6] -0.275

NA, A0A1W2PSA9
inactive: [2] 0.004 | vorinostat -0.364

OSBPL2 (UniProt Q9H1P3)
inactive: [3] -0.443 | silmitasertib 0.148

NOS1AP (UniProt O75052)
inactive: [3] -0.27 | [4] -0.302 | citarinostat -0.225 | silmitasertib 0.312 | [5] -0.186 | [6] 0.59

NA (UniProt J3KR12)
inactive: [3] -0.292 | silmitasertib -0.108 | [5] 0.427

PACRGL (UniProt Q8N7B6)
inactive: [1] 0.055 | entinostat -0.116

MLH1 (UniProt P40692)
inactive: [2] 0.058 | [3] -0.102 | vorinostat -0.042 | silmitasertib -0.017 | [5] -0.098

MORC2 (UniProt Q9Y6X9)
Sequence of UniProt Q9Y6X9 (Q9Y6X9 whole entry, looked up): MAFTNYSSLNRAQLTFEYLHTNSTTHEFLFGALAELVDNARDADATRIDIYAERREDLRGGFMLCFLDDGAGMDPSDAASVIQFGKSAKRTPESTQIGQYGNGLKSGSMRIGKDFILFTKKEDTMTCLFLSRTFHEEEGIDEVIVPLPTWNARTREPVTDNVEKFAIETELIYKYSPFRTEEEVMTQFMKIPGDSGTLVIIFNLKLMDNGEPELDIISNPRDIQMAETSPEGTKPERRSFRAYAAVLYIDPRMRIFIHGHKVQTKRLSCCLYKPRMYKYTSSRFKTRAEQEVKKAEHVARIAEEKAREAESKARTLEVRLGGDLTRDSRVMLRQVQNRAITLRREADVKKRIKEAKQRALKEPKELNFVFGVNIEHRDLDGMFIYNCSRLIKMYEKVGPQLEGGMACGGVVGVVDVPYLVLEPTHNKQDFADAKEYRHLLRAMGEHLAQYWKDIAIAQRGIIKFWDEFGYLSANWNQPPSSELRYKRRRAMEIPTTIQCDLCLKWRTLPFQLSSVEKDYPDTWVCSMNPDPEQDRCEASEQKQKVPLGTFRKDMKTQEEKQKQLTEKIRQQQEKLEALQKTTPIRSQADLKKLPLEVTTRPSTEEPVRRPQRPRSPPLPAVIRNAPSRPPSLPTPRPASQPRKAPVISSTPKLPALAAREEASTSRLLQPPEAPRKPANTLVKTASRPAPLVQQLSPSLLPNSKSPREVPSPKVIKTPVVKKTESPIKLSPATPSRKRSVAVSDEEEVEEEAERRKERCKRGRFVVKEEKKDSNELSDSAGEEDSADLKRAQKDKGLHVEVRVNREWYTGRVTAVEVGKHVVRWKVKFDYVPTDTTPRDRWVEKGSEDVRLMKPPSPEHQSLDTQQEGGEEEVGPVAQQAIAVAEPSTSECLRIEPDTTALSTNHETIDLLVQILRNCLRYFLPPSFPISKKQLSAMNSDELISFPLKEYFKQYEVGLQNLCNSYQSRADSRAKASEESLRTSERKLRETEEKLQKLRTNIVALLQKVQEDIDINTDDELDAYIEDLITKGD
inactive: [2] -0.193 | [3] -0.118 | silmitasertib -0.066 | [5] -0.151

NUDT6 (UniProt P53370)
inactive: [3] 0.149 | [4] 0.298 | citarinostat 0.164 | [5] -0.097 | [6] -0.385
active: silmitasertib -0.517

MYSM1 (UniProt Q5VVJ2)
inactive: [1] -0.205 | entinostat 0.237 | citarinostat 0.564 | [6] 0.174

OGFOD2 (UniProt Q6N063)
inactive: [2] 0.005 | [3] -0.151 | [4] -0.012 | vorinostat -0.313 | citarinostat 0.036 | silmitasertib 0.097 | [5] -0.073 | [6] -0.012

NKTR (UniProt P30414)
inactive: [3] 0.074 | silmitasertib -0.023

ORC3 (UniProt Q9UBD5)
inactive: [2] 0.067 | citarinostat 0.032 | [6] -0.195

MMADHC (UniProt Q9H3L0)
Sequence of UniProt Q9H3L0 (Q9H3L0 whole entry, looked up): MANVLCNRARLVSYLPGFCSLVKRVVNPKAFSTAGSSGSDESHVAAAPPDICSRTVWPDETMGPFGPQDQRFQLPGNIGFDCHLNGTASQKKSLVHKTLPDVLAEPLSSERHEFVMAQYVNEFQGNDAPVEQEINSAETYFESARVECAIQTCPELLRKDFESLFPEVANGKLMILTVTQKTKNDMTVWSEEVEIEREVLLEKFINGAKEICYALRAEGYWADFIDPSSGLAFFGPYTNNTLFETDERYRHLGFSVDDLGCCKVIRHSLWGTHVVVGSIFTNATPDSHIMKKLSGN
inactive: [2] 0.035 | [3] 0.014 | [4] 0.057 | vorinostat 0.157 | citarinostat 0.141 | silmitasertib 0.031 | [6] 0.031

MSANTD2 (UniProt Q6P1R3)
Sequence of UniProt Q6P1R3 (Q6P1R3 whole entry, looked up): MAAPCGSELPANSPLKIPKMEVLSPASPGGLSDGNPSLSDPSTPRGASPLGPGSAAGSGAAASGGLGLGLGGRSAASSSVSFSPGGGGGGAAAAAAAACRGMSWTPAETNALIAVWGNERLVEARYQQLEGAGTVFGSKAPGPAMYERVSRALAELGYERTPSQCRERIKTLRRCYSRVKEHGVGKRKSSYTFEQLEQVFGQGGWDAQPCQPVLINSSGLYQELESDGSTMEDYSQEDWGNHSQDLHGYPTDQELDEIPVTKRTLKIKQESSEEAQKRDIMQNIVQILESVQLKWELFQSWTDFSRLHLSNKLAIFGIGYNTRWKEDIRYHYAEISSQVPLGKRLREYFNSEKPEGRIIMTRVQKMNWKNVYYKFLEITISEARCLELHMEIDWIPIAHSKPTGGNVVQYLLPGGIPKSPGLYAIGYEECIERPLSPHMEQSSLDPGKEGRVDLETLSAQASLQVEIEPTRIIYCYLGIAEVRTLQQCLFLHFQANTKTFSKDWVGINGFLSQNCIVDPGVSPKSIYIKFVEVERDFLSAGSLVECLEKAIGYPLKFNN
inactive: [1] -0.041 | [4] -0.065 | entinostat -0.184 | citarinostat -0.124 | [5] 0.004 | [6] 0.16

NELFCD (UniProt Q8IXH7)
inactive: [2] -0.005 | [4] -0.321 | vorinostat 0.234 | [5] -0.12

MRM2 (UniProt Q9UI43)
inactive: [2] -0.202 | [4] -0.211

OXR1 isoform 2 (UniProt Q8N573)
inactive: [2] 0.054 | [4] -0.046 | vorinostat 0.01 | citarinostat 0.013 | [5] -0.096 | [6] -0.053

P4HA2 (UniProt O15460)
inactive: [1] -0.034 | [3] -0.129 | [4] 0.063 | entinostat -0.104 | vorinostat -0.047 | citarinostat -0.019 | silmitasertib 0.025 | [5] 0.201 | [6] -0.021

MYO19 (UniProt Q96H55)
inactive: [2] -0.112 | [4] 0.051 | vorinostat 0.029 | [5] 0.232

MOB2 isoform 3 (UniProt Q70IA6)
inactive: [3] -0.251 | vorinostat 0.044 | silmitasertib 0.062 | [5] -0.368

NUDT7 (UniProt P0C024)
inactive: [1] 0.01 | entinostat -0.05 | vorinostat 0.286 | [5] 0.12

NKAP (UniProt Q8N5F7)
inactive: [2] -0.043 | [3] 0.027 | [4] -0.028 | vorinostat 0.019 | citarinostat 0.099 | silmitasertib -0.132 | [5] 0.111 | [6] -0.144

MOB3B (UniProt Q86TA1)
Sequence of UniProt Q86TA1 (Q86TA1 whole entry, looked up): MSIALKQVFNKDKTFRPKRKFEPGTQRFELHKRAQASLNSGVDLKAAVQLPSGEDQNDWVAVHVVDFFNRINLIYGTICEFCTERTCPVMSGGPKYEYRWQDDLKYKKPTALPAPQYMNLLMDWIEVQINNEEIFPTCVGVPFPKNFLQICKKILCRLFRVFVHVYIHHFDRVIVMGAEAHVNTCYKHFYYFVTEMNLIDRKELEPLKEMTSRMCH
inactive: [2] -0.082 | [3] -0.288 | [4] -0.021 | vorinostat -0.049 | silmitasertib -0.023

OVCA2 (UniProt Q8WZ82)
inactive: [2] -0.067 | [3] 0.03 | vorinostat 0.08 | citarinostat -0.085 | silmitasertib 0.206 | [6] 0.08

NA, A0A2R8Y3M9
inactive: [1] -0.104 | [2] -0.17 | entinostat -0.011 | vorinostat 0.372

NCOA5 (UniProt Q9HCD5)
inactive: [1] -0.101 | entinostat -0.011 | vorinostat 0.023

NA, A0A494C071
inactive: [2] -0.484 | [3] -0.407 | [4] -0.153 | vorinostat 0 | citarinostat 0.023 | silmitasertib 0.212 | [5] -0.022 | [6] -0.086

NAP1L1 (UniProt B7Z9C2)
inactive: [2] -0.124 | [3] 0.028 | [4] 0.064 | vorinostat 0.23 | citarinostat 0.068 | silmitasertib 0.001 | [6] 0.179
